Binding signal data for 1 sequence are collected here from article PMC7862700, “An all-to-all approach to the identification of sequence-specific readers for epigenetic DNA modifications on cytosine”.

Common to all, as to assay: DAPPL (digital affinity profiling via proximity ligation, sequencing); 10 mM Tris-HCl pH 7.5, 50 mM NaCl, 1 mM DTT, 4% glycerol, room temperature, 30 min; GST-TFs on glutathione beads, 16-mer random dsDNA library, 0.1% formaldehyde crosslink after washing; high values mean tight binding
What all share (conditions): protein: recombinant; tags: N-terminal GST; dsDNA, one strand shown

In one assay the target is T1, ELK1 (Homo sapiens, UniProt P19419 1-428).
T1 sequence: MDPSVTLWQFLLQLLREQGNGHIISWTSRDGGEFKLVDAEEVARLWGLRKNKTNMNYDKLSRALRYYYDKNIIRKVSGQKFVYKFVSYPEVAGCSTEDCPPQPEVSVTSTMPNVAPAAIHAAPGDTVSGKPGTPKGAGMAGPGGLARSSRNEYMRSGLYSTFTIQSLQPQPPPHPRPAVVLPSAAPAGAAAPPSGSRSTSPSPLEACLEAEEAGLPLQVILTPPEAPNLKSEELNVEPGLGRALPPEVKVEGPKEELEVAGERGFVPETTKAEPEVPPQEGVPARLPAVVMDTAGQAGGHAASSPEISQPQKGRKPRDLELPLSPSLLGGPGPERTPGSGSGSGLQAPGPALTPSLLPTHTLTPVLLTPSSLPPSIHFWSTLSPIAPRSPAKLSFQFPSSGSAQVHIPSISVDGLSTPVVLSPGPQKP
Summed up: (§1)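 Each value of binding signal is a hexamer's read frequency for a factor divided by the same hexamer's frequency in the tag-only sample. Barcoded, bead-captured GST fusions of human transcription factors made in yeast were pooled with that sample and incubated with 200 nmole of a random double-stranded 16-mer DNA library in Tris/NaCl/DTT/glycerol buffer at room temperature for 30 min. Washing, 0.1% formaldehyde crosslinking, proximity ligation, PCR and Illumina NextSeq500 sequencing followed.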

The target in another assay is T2, ERG (Homo sapiens, UniProt P11308 1-479).
T2 sequence: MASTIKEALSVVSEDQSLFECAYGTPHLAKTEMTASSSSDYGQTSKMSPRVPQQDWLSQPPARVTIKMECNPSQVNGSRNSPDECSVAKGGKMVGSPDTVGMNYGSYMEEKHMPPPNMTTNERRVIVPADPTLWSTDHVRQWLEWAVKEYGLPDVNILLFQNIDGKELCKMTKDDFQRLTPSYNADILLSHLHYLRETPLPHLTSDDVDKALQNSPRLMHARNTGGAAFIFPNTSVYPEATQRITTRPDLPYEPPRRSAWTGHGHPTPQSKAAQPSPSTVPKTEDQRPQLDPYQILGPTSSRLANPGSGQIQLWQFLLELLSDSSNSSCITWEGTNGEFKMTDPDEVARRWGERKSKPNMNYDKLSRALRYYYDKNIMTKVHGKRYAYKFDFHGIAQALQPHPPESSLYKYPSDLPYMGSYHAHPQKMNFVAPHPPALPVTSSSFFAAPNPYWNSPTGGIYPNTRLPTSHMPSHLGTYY
Summed up:
as §1

The next assay has as its target T3, EHF (Homo sapiens, UniProt Q9NZC4 1-300).
T3 sequence: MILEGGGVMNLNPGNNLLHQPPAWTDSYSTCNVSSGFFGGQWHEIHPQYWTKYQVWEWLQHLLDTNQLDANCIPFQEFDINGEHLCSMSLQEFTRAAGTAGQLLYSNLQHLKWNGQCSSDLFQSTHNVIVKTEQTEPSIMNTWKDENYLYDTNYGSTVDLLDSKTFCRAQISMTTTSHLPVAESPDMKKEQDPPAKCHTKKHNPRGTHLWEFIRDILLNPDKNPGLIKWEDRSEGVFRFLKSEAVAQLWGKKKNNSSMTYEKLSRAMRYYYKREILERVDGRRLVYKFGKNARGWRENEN
Summed up: as §1

The target in another assay is SPI1 (Homo sapiens, UniProt P17947 1-270). Summed up: as §1
The target of the next assay is SPIB (Homo sapiens, UniProt Q01892 1-262). Summed up: as §1
Chain of SPIB (Q01892 whole entry): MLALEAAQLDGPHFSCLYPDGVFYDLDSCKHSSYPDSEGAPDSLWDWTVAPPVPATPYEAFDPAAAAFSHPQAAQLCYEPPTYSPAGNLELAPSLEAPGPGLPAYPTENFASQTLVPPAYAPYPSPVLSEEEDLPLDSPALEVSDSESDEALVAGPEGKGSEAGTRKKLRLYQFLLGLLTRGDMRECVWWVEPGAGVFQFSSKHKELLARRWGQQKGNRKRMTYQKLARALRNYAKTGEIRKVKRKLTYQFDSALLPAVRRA
For a further assay, the target named is ETV5 (Homo sapiens, UniProt P41161 1-510). The method, boiled down:
as §1

Another assay concerns the target T4, SPIC (Homo sapiens, UniProt Q8N5J4 1-248).
T4 sequence: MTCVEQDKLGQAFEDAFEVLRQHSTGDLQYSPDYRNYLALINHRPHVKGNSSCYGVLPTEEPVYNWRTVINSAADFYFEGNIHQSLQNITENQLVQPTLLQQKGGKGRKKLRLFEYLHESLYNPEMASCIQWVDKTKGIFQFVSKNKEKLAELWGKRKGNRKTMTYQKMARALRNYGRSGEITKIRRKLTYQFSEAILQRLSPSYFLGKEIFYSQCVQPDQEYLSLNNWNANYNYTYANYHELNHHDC
The method, boiled down:
as §1

For another assay, the target named is T5, ELK4 (Homo sapiens, UniProt P28324-2 1-405).
T5 sequence: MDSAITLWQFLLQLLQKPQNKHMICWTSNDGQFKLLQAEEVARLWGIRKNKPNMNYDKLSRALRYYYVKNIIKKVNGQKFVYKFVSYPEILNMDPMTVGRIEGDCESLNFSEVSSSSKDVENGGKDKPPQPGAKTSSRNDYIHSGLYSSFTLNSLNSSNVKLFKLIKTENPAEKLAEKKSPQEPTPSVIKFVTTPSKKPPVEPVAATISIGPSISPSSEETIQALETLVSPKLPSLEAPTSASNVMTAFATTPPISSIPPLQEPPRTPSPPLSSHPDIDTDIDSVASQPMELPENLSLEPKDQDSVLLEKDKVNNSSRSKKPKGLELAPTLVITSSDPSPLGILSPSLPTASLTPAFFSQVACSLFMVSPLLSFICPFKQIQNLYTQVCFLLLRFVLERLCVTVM
The method, boiled down:
as §1

The target in a further assay is T6, ELF3 (Homo sapiens, UniProt P78545 1-371).
T6 sequence: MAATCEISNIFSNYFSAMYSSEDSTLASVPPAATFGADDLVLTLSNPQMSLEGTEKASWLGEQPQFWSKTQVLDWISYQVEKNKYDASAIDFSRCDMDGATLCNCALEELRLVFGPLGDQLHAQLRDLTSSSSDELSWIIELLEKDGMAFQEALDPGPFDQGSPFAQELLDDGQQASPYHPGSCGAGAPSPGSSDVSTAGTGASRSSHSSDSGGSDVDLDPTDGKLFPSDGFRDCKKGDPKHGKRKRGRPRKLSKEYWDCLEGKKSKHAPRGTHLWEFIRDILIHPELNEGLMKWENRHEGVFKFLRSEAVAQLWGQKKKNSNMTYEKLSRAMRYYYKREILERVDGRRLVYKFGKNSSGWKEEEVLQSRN
The method, boiled down:
as §1

A further assay concerns the target ETV1 (Homo sapiens, UniProt P50549 1-477). Summed up: as §1
The target of the next assay is T7, ETV3L (Homo sapiens, UniProt Q6ZN32 1-361).
T7 sequence: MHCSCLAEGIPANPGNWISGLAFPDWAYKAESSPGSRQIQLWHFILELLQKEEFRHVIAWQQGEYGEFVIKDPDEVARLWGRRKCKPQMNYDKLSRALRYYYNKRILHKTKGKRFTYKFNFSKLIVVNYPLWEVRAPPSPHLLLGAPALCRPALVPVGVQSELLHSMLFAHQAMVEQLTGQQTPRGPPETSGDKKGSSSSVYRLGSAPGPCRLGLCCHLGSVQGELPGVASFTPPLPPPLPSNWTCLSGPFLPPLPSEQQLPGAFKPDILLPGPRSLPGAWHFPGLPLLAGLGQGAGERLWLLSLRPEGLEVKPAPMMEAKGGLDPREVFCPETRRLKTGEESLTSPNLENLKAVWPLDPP
Summed up: as §1

In a further assay the target is T8, ETS2 (Homo sapiens, UniProt P15036 1-469).
T8 sequence: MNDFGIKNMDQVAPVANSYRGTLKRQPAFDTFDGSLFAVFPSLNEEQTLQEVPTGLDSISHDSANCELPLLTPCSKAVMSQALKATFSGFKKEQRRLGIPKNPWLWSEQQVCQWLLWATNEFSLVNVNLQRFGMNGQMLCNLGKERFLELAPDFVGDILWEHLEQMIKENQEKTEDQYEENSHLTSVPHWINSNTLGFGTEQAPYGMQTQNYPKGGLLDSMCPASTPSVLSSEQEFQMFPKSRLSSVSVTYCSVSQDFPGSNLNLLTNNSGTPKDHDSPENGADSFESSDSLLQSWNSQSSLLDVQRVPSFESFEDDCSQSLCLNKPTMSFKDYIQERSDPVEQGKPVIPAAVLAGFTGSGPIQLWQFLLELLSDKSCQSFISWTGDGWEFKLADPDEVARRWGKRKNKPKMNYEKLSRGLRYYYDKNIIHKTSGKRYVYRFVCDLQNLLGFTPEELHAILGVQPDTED
The method, boiled down:
as §1

For a further assay, the target named is T9, SPDEF (Homo sapiens, UniProt O95238 1-335).
T9 sequence: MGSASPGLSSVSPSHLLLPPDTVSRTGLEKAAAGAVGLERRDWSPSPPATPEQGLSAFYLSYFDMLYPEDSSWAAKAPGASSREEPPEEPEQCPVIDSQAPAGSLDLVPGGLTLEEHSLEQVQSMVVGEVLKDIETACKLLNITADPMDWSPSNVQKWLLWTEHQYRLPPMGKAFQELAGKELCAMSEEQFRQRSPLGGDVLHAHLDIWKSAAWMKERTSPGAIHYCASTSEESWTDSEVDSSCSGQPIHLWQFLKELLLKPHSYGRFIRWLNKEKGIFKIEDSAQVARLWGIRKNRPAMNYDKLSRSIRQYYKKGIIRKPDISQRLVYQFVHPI
Summed up: as §1

Another assay deals with T10, ETV7 (Homo sapiens, UniProt Q9Y603 1-341).
T10 sequence: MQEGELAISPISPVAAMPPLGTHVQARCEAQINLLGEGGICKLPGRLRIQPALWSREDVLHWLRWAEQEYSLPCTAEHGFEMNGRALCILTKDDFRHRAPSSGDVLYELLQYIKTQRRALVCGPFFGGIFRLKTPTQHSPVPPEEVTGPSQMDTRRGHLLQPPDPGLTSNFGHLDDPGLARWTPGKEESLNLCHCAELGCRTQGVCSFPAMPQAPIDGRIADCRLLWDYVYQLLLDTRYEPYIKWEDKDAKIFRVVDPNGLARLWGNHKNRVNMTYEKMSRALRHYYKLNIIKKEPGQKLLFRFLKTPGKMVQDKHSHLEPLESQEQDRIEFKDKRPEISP
The method, boiled down:
as §1

The next assay concerns the target T11, ETV3 (Homo sapiens, UniProt P41162-2 1-143).
T11 sequence: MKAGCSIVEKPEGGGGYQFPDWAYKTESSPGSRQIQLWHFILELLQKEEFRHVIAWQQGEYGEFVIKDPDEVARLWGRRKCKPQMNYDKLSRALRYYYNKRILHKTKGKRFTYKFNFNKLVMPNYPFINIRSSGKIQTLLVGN
The method, boiled down:
as §1

In a further assay the target is ETV6 (Homo sapiens, UniProt P41212 1-452). The method, boiled down: as §1
Chain of ETV6 (P41212 whole entry): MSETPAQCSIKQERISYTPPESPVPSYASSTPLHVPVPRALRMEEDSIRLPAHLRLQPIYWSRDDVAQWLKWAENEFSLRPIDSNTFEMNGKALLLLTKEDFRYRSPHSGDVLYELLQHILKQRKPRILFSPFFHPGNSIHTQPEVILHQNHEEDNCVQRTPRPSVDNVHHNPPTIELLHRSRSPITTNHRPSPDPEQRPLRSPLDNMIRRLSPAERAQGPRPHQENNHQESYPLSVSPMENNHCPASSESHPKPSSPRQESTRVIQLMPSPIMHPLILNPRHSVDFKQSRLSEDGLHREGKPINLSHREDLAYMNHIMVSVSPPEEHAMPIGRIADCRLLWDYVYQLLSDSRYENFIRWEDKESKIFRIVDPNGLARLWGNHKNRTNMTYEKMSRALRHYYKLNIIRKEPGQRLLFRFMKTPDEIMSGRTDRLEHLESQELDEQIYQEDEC

Chain of ETV1 (P50549 whole entry): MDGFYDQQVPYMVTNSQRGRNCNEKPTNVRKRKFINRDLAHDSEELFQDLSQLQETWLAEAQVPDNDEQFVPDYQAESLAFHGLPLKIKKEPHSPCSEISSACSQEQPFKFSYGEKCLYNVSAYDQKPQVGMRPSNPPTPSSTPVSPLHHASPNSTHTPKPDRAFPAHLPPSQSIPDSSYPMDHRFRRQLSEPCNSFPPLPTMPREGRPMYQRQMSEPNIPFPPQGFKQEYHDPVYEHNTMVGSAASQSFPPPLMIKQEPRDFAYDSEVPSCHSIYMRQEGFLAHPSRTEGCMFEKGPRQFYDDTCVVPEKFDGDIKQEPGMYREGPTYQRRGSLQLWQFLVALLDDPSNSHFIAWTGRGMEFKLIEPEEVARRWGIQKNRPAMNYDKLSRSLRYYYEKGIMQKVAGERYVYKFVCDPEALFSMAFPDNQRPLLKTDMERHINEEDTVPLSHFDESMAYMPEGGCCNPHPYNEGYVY
Chain of ETV5 (P41161 whole entry): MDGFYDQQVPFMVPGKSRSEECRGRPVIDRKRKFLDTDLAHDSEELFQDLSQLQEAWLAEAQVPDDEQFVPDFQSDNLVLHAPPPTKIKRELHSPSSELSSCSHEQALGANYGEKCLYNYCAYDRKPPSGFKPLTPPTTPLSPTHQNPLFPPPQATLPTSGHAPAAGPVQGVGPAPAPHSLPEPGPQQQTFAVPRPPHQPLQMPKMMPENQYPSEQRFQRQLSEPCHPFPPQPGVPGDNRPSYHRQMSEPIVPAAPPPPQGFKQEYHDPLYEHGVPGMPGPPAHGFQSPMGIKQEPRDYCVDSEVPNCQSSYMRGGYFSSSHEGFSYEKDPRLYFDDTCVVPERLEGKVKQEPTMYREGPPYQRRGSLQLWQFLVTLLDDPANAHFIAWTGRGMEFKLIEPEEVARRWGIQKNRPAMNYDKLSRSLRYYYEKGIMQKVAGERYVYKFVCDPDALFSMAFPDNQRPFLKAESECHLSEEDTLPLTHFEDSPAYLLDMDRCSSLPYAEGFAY

In the case of AGTCCT, the binding signal with ELK1 is 1.06 fold enrichment (6-mer frequency, TF over GST control); with ERG, 1.07 fold enrichment (6-mer frequency, TF over GST control); with EHF it was 1.03 fold enrichment (6-mer frequency, TF over GST control); with SPI1, 1.2 fold enrichment (6-mer frequency, TF over GST control); in the assay with SPIB, 1.13 fold enrichment (6-mer frequency, TF over GST control); in the assay with ETV5, 1.05 fold enrichment (6-mer frequency, TF over GST control). The binding signal with SPIC is 1.13 fold enrichment (6-mer frequency, TF over GST control); in the assay with ELK4 it was 1 fold enrichment (6-mer frequency, TF over GST control); in the assay with ELF3 it was 1.03 fold enrichment (6-mer frequency, TF over GST control); with ETV1, 1 fold enrichment (6-mer frequency, TF over GST control); in the assay with ETV3L, 1.02 fold enrichment (6-mer frequency, TF over GST control); with ETS2 it was 1.06 fold enrichment (6-mer frequency, TF over GST control). In addition, the binding signal with SPDEF was 1.02 fold enrichment (6-mer frequency, TF over GST control); in the assay with ETV7 it was 1.14 fold enrichment (6-mer frequency, TF over GST control); in the assay with ETV3, 1.01 fold enrichment (6-mer frequency, TF over GST control); with ETV6, 1.03 fold enrichment (6-mer frequency, TF over GST control).
